# GPR151 activ: activates the human receptor GPR151 | Q8TDV0 | PathHunter beta-arrestin GPR151 cells, luminescence | activation, % at 11.2 µM | 650,000 tested, 1% active | AID 1508602; in the data active = activation above about 4.9%;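 also: 0% = median of compound wells and 100% = cells with positive control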
# FBW7 act: human FBW7 E3 ligase activation, primary screen; Q969H0; AlphaScreen FBW7–phospho-cyclin E peptide binding, activator screen; 650,000 tested, 0.13% active; normalized activity (activation), % at 26.1 µM; AID 1259310; in the data active = normalized activity above about 1.9%;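 also: purified mutant Fbw7 with reduced substrate affinity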
# MITF inh: inhibitors of human MITF; 650,000 tested, 0.91% active; inhibition, % at 2.6 µM; AlphaScreen MITF homodimerization, bead proximity signal; AID 1259374; O75030; in the data active = inhibition above about 50%;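 also: 0% = vehicle wells with protein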
# Target sequence (O75030 whole entry, looked up): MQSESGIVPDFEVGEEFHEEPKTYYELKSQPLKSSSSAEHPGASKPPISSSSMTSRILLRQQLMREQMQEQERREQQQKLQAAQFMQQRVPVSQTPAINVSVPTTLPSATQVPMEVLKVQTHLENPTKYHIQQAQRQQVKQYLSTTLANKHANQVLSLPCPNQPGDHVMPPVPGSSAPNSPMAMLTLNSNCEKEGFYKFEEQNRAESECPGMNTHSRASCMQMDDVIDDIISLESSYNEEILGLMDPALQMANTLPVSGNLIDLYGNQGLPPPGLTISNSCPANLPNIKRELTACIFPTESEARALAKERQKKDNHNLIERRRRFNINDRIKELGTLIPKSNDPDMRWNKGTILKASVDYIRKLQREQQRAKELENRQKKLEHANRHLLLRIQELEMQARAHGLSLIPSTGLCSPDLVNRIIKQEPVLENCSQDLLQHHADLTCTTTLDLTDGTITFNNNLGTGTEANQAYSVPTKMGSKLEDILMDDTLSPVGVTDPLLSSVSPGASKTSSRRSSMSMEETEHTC
# TEAD-YAP inh: TEAD-YAP interaction inhibition; HEK-TIYL cells, TEAD-Gal4/YAP UAS-luciferase luminescence; inhibition, % at 9.12 µM; 640,000 tested, 1.4% active; in the data active = inhibition above about 32%;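 also: 0% = median of test compound wells and 100% = reference inhibitor wells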
# MITF confirm: human MITF inhibition, confirmation. shares compounds with MITF inh. AlphaScreen MITF homodimerization, biotin/His-MITF beads. inhibition, % at 2.6 µM. 4,700 tested, 16% active. AID 1259372;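 active = inhibition above a cutoff derived from the DMSO control wells, cut at about 28% in these data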;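 also: 0% = MITF dimer wells with DMSO only; inhibitors lower the bead chemiluminescence by keeping MITF from dimerizing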
# AlphaScreen DR: AlphaScreen optical interference, dose response counter-screen; 480 tested, 6% active; IC50, µM; AlphaScreen optical interference counterscreen, cell-free; shares compounds with MITF inh; call rule not given here
# AS interf ctr: AlphaScreen optical interference, counter-screen; 4,700 tested, 7.6% active; LysRS AlphaScreen counterscreen, signal interference, triplicate; AID 1259376; inhibition, % at 2.6 µM; shares compounds with MITF inh;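 active = inhibition above a cutoff derived from the DMSO control wells, cut at about 30% in these data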
# An asterisk follows results filed as active; . = no result given. The list is not random: actives were taken first. Their share in the collection is about 3.5%.
SMILES,GPR151 activ,FBW7 act,MITF inh,TEAD-YAP inh,MITF confirm,AS interf ctr,others
O=C(Oc1ccc([N+](=O)[O-])c2cccnc12)c1ccc(F)cc1,1,0,60*,13,66*,100*,
CN(C)c1cccc(Nc2nc(N)c3ncn(-c4ccsc4)c3n2)c1,-1,0,9,10,.,.,
COc1cc(/C=C(\C#N)C(=O)Nc2ccccc2F)cc(OC)c1OC,-1,0,-3,-7,.,.,
COc1ccc(S(=O)(=O)N2CCC(C)CC2)cc1OC,-2,0,12,-4,.,.,
O=C(CNCc1ccccc1F)N1CCN(C(=O)CNCc2ccccc2F)CC1,0,0,61*,6,2,18,
Nn1c(SCC(=O)N2CCCC2)nnc1-c1ccc(Cl)cc1Cl,-1,0,-9,-4,.,.,
COc1ccccc1CNC(=O)N/C=C/c1ccccc1Cl,0,0,-10,1,.,.,
Nc1c(CN2CCOCC2)ccc2c1C(=O)c1ccccc1C2=O,0,-1,-3,-68,.,.,
COc1ccccc1C(=O)Nc1ccc(C2(C#N)CCCC2)cc1,-1,0,65*,-43,10,6,
COc1nc(NCCCN2CCCC2=O)nc(-c2csc3ccccc23)n1,0,0,4,-22,.,.,
Cc1c(F)cccc1NC(=O)C1CC=CCC1C(=O)O (centres undefined),1,0,12,-10,.,.,
Cc1nc(SCC(=O)Nc2cccc(C(F)(F)F)c2)c2c3c(sc2n1)CCC3,-1,0,74*,-9,5,13,
COc1ccc(CN2CCN(CC3CC4C=CC3C4)CC2)c(OC)c1OC (centres undefined),0,0,71*,2,-4,-7,
O=C(NC1CC1)C1CCN(c2ccc(-c3ccccc3)nn2)CC1,-5,0,-1,10,.,.,
Cn1c(=O)[nH]c(=O)c2c1nc(Cl)n2CC(N)=O,0,0,82*,-1,2,10,
COc1ccc(CC(=O)Nc2ccccc2C(F)(F)F)cc1,-1,0,15,-1,.,.,
CCCOc1ccc(C(=O)Nc2cccc(-c3nc4ncccc4o3)c2)cc1,0,0,69*,0,13,16,
CCCc1nc2ccccc2c(NC(=O)CN(C)CCc2ccc(OC)c(OC)c2)c1CC,3,0,70*,7,7,-1,
CC(NC(=O)c1ccc(F)cc1)C(c1cccs1)N1CCOCC1 (centres undefined),0,0,-15,-7,.,.,
CCCCc1nc(C(N)=O)c2[nH]c(=O)n(Cc3ccc(OC)cc3)c2n1,-1,0,12,2,.,.,
COc1cc(C=Nc2ccc(N(C)C)cc2)cc(I)c1O,1,1,77*,21,45*,30,AlphaScreen DR=>6.5
Nc1ccc(NCCO)c(N)c1,-1,-1,57*,-1,52*,-5,AlphaScreen DR=>5.9
COc1ccc(NS(=O)(=O)c2cc(C(=O)Nc3ccccc3)ccc2OC)cc1,-1,0,-1,2,.,.,
CC(NC(=O)CN(C)CC(=O)Nc1ccccc1Br)c1ccccc1 (centres undefined),0,0,66*,-1,-25,1,
CCCS(=O)(=O)N1CCN(Cc2ccc(OC)c(OC)c2)CC1,1,0,53*,3,6,17,
SMILES,GPR151 activ,FBW7 act,MITF inh,TEAD-YAP inh,MITF confirm,AS interf ctr,others
Clc1cc(Br)ccc1OCCCCN1CCNCC1,0,0,56*,14,-13,3,
COc1cc(N)ccc1NC(=O)CSc1ncnc2sc3c(c12)CCCC3,1,0,79*,6,8,22,
O=C(c1cccnc1)N1CCN(Cc2ccccc2F)CC1,-1,0,56*,-1,0,-4,
COc1ccc(CN2CCN(Cc3ccc(SC)cc3)CC2)c(OC)c1,0,0,70*,12,5,18,
O=[N+]([O-])c1cccc(CN2CCN(S(=O)(=O)c3ccccc3)CC2)c1,0,0,70*,3,15,14,
Cc1cc(Cl)ccc1OC(C)C(=O)Nc1ccccc1N1CCOCC1 (centres undefined),-1,0,3,10,.,.,
O=C(c1ccccc1F)N1CCN(Cc2ccc3c(c2)OCO3)CC1,-1,0,51*,15,-1,-5,
CCc1nc2ccccc2c(NC(=O)CN2CCCC2)c1C,1,0,65*,8,-14,-3,

# Source: PubChem
